Reference: PubChem BioAssay (EPA / NIEHS)
Where “and” joins values, the source holds several entries; their conditions need not be identical. Equal values may be shown once. Calls of active or inactive are those of the source. Rule for the calls: active = hit-call score of the fitted dose curve at least 0.9, where 1 is the maximum; inactive = score below 0.9.

The compounds below were run on Interleukin-8 (IL8), CXCL8 (gene 3576) (assay: BSK_SAg_IL8: BioMAP Diversity Plus: SAg Assay for Interleukin-8 (IL8) Biomarker Activity (AID 2283094)). Settings: primary human HUVEC with PBMC; actives raise or lower the signal.
Summary of the method: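 ELISA readout of IL-8 from a superantigen-activated endothelial/PBMC primary human co-culture, taken 24 h post-dosing and fitted in both directions against DMSO; parallel SRB total-protein staining flags overt cytotoxicity.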
For CC/C(=C(\c1ccccc1)c1ccc(OCCN(C)C)cc1)c1ccccc1, the AC50 was 18.3 µM (active) and 7.16 µM (active).
In the case of CC(=O)CCC=C(C)CCC=C(C)C, the outcome is reported as “inactive”.
CC(C)Cc1ccc(C(C)C(=O)O)cc1 (stereo not given) was tested, and the outcome was “inactive”.
CC(C)(CO)CO was tested, and the outcome was “inactive”.
In the case of OCC(F)(OC(F)(F)C(F)(OC(F)(F)C(F)(F)C(F)(F)F)C(F)(F)F)C(F)(F)F (stereo not given), the AC50 is reported as 2.22 µM (active) and 2.66 µM (active).
In the case of C=C(C)C(=O)OCCC(F)(F)C(F)(F)C(F)(F)C(F)(F)C(F)(F)C(F)(F)C(F)(F)C(F)(F)F, the outcome is reported as “inactive”.
With CC(C)CCCC(C)(C)O the outcome was “inactive”.
With C#C[C@]1(O)CC[C@H]2[C@@H]3CCc4cc(O)ccc4[C@H]3CC[C@@]21C the outcome was “inactive”.
c1ccc(OCCOc2ccccc2)cc1 was tested, and the outcome was “inactive”.
CCCO[Si](OCCC)(OCCC)OCCC was tested, and the outcome was “inactive”.
CCCCCCCC1CCCC1=O (stereo not given) was tested, and the outcome was “inactive”.
For c1ccc2c(c1)-c1ccc3ccc4cccc5cc-2c1c3c45, the outcome was “inactive”.
For NC(=O)c1c(Cl)cccc1Cl, the outcome was “inactive”.
CC1=CC(C)C(C=O)C(C)C1 (stereo not given) (tested in a mixture with another compound) was tested, and the outcome was “inactive”.
In the case of CC=CC(=O)C1=C(C)C=CCC1(C)C, the AC50 is reported as 16 nM (active).
In the case of O=C(O)C(F)(F)OC(F)(F)C(F)(F)OC(F)(F)C(F)(F)C(F)(F)C(F)(F)F, the outcome is reported as “inactive”.
In the case of C=CC(=O)OCC(CO)(COC(=O)C=C)COC(=O)C=C, the AC50 is reported as 219 nM (active).
For c1ccc(Sc2ccccc2)cc1, the AC50 was 20000 nM (active).
With CC(=O)c1ccc(C)cc1 the outcome was “inactive”.
In the case of CCCCCCCCCC(=O)OCC, the outcome is reported as “inactive”.
